# Screen size: about 37,000 compounds; about 2,800 (7.6%) were called active. Inconclusive results (about 1%) are left out. Cut-off read from the data, not from the text of the source: active = inhibition above about 80%; inconclusive = no clear call, values can overlap the other calls; inactive = below that. Only a selection was taken, and actives are over-represented in it overall.
# Test: NOMO-1 AML cell viability reduction, primary screen, STK33 inhibitor project, CellTiter-Glo luminescence (AID 2330)
# Settings: NOMO-1 AML viability, 72 h, hits give high values, concentration not given here
row,SMILES,inhibition
1,COc1cc(C2OC(c3cc(OC)c(OC)c(OC)c3)C(C)C2C)cc(OC)c1OC (centres undefined),7.55% (inactive)
2,O=C1CC(c2ccccc2)C(=O)N1c1ccc(F)cc1 (centres undefined),22.5% (inactive)
3,C[C@H]1CN([C@@H](C)CO)C(=O)c2cc(NC(=O)CCN3CCOCC3)ccc2O[C@@H]1CN(C)C(=O)Nc1ccc(C(F)(F)F)cc1,22.5% (inactive)
4,C[C@@H]1CN([C@H](C)CO)C(=O)c2cccc(NC(=O)Nc3cccc4ccccc34)c2O[C@@H]1CN(C)C(=O)Nc1cccc2ccccc12,10.3% (inactive)
5,O=C(CSc1nnc2ccc3ccccc3n12)Nc1ccc2c(c1)OCCO2,12.1% (inactive)
6,Cc1noc(C)c1S(=O)(=O)Nc1ccc2c(c1)CC(=O)N([C@H](C)CO)C[C@H](C)[C@H](CN(C)S(=O)(=O)c1cn(C)cn1)O2,-3.68% (inactive)
7,O=C(Cn1cc(C(=O)C2CC2)c2ccccc21)Nc1ccccc1Cl,3.17% (inactive)
8,C[C@@H]1CN([C@H](C)CO)C(=O)Cc2cc(NS(=O)(=O)c3ccc(Cl)cc3)ccc2O[C@@H]1CN(C)S(=O)(=O)c1ccc(Cl)cc1,19.9% (inactive)
9,Cc1noc(C)c1NC(=O)N(C)C[C@@H]1Oc2ccc(NC(=O)Nc3ccc(C(F)(F)F)cc3)cc2C(=O)N([C@H](C)CO)C[C@@H]1C,7.38% (inactive)
10,CC(C)NC(=O)N(C)C[C@H]1Oc2c(NS(C)(=O)=O)cccc2C(=O)N([C@@H](C)CO)C[C@H]1C,12.9% (inactive)
11,COc1cccc2cc(C(=O)Nc3sc4c(c3C(N)=O)CCCCC4)c(=O)oc12,6.77% (inactive)
12,C[C@@H]1CN([C@H](C)CO)C(=O)c2cc(NC(=O)Nc3ccccc3)ccc2O[C@@H]1CN(C)Cc1ccc(Cl)c(Cl)c1,88.9% (active)
13,Cc1ccc(C)c(S(=O)(=O)NC(C)C(=O)Nc2ccc(Br)cc2F)c1 (centres undefined),1.68% (inactive)
14,C[C@H]1CN([C@@H](C)CO)C(=O)Cc2cc(NS(=O)(=O)c3ccccc3)ccc2O[C@H]1CN(C)Cc1ccc(C(=O)Nc2ccccc2N)cc1,141% (active)
15,O=C(CSc1nnc(-c2ccccc2)c(-c2ccccc2)n1)Nc1ccccc1,1.52% (inactive)
16,COc1ccc(OC)c(NC(=O)CSc2n[nH]c(-c3ccncc3)n2)c1,14.4% (inactive)
17,C[C@H]1CN([C@@H](C)CO)C(=O)Cc2cc(NS(=O)(=O)c3ccc(F)cc3)ccc2O[C@H]1CN(C)Cc1ccc(C(F)(F)F)cc1,34.1% (inactive)
18,COc1cccc2cc(C(=O)C3C(=O)C(=O)N(CCN4CCOCC4)C3c3ccc(F)cc3)oc12 (centres undefined),-8.3% (inactive)
19,C=CC1(C)C=C2CCC3C(C)(C)C(O[C@@H]4O[C@@H](CO)[C@H](O)[C@H]4O)CCC3(C)C2CC1O[C@@H]1O[C@H](C)[C@@H](OC)[C@H](O)[C@H]1O (some centres undefined),14% (inactive)
20,C[C@@H]1CN([C@@H](C)CO)C(=O)c2cc(NC(=O)Nc3ccccc3)ccc2O[C@H]1CN(C)S(=O)(=O)c1ccccc1,-0.0629% (inactive)
21,CCn1c(SCC(=O)Nc2sc3c(c2C#N)CCCC3)nnc1-c1ccccc1O,-7.99% (inactive)
22,COc1ccc(NC(=O)N(C)C[C@@H]2OCCCC[C@@H](C)Oc3ccc(NS(=O)(=O)c4c(C)noc4C)cc3C(=O)N([C@H](C)CO)C[C@@H]2C)cc1,7.62% (inactive)
23,O=C(/C=C/c1ccccc1)NCCCCNCCCNC(=O)/C=C/c1ccccc1,11.1% (inactive)

row,SMILES,inhibition
1,COc1ccc(NC(=O)Nc2nn(Cc3ccc(Cl)cc3Cl)cc2Br)cc1OC,39.9% (inactive)
2,Cc1ccc(S(=O)(=O)Nc2ccc3c(c2)CC(=O)N([C@@H](C)CO)C[C@H](C)[C@H](CN(C)Cc2ccccc2)O3)cc1,26% (inactive)
3,C[C@H]1CN([C@@H](C)CO)C(=O)Cc2cc(NC(=O)Cc3cn(C)c4ccccc34)ccc2O[C@@H]1CN(C)Cc1ccccc1,32.3% (inactive)
4,Cc1ccc(S(=O)(=O)Nc2ccc3c(c2)CC(=O)N([C@@H](C)CO)C[C@H](C)[C@H](CN(C)Cc2ccc(C(=O)Nc4ccccc4N)cc2)O3)cc1,139% (active)
5,C[C@@H]1CN([C@H](C)CO)C(=O)Cc2cc(NS(=O)(=O)c3cccs3)ccc2O[C@@H]1CN(C)Cc1ccc(C(=O)O)cc1,-19.7% (inactive)
6,C[C@H]1CN([C@@H](C)CO)C(=O)c2cc(NS(=O)(=O)c3ccccc3)ccc2O[C@@H]1CN(C)C(=O)NC1CCCCC1,13.9% (inactive)
7,COC(=O)c1cc(NC(=O)Cc2ccccc2[N+](=O)[O-])ccc1Cl,62.9% (inactive)
8,COc1cccc(-c2cc(C(F)(F)F)n3nc(C(=O)NCc4ccccn4)cc3n2)c1,12.5% (inactive)
9,Oc1c(Cl)cc(Cl)c(Cl)c1Cc1c(O)c(Cl)cc(Cl)c1Cl,107% (active)
10,C/C=C(/C)C(=O)O[C@H]1CC(C)(C)C[C@H]2C3=CCC4[C@@]5(C)CC[C@H](O[C@@H]6O[C@H](C(=O)O)[C@@H](O[C@@H]7O[C@H](CO)[C@H](O)[C@H](O)[C@H]7O[C@@H]7O[C@H](CO)[C@@H](O)[C@H](O)[C@H]7O)[C@H](O)[C@H]6O[C@@H]6O[C@@H](C)[C@H](O)[C@@H](O)[C@H]6O)C(C)(C)C5CC[C@@]4(C)[C@]3(C)[C@@H](OC(C)=O)[C@@H](O)[C@@]12COC(C)=O (some centres undefined),121% (active)
11,O=c1cc(CSc2nnnn2-c2ccccc2)[nH]c(=S)[nH]1,33.9% (inactive)
12,Cc1ccccc1OCC(=O)Nc1cc(-c2nc3ccccc3s2)c(Cl)cc1Cl,6.92% (inactive)
13,C[C@H]1CN([C@@H](C)CO)C(=O)Cc2cc(NS(=O)(=O)c3cccs3)ccc2O[C@@H]1CN(C)Cc1ccc(Oc2ccccc2)cc1,78.4% (inactive)
14,COc1ccc(CN(C)C[C@H]2Oc3c(NC(=O)C4CCCCC4)cccc3C(=O)N([C@@H](C)CO)C[C@@H]2C)cc1,15.7% (inactive)
15,C[C@H]1CN([C@@H](C)CO)C(=O)c2cc(NC(=O)Cn3cnnn3)ccc2O[C@H]1CN(C)Cc1ccc(C(=O)O)cc1,30.7% (inactive)
16,Cc1ccc(S(=O)(=O)Nc2ccc3c(c2)CC(=O)N([C@H](C)CO)C[C@@H](C)[C@H](CN(C)Cc2ccc(C(F)(F)F)cc2)O3)cc1,108% (active)
17,Cc1ccc(-c2nc(S(=O)(=O)c3ccc(Br)cc3)c(SCC(N)=O)o2)cc1,11.1% (inactive)
18,COc1ccc(CN(C)C[C@H]2Oc3c(NC(=O)Nc4ccccc4)cccc3C(=O)N([C@@H](C)CO)C[C@@H]2C)cc1,56.6% (inactive)
19,C[C@@H]1CN([C@@H](C)CO)C(=O)c2cccc(NC(=O)Nc3ccc(F)cc3)c2O[C@H]1CN(C)C(=O)Nc1ccc(F)cc1,-5.44% (inactive)
20,COc1ccc(NC(=O)Nc2ccc3c(c2)CC(=O)N([C@@H](C)CO)C[C@@H](C)[C@@H](CN(C)Cc2ccc(C(F)(F)F)cc2)O3)cc1,101% (active)
21,C=CCNc1nc(C)nc(OC)n1,-5.74% (inactive)
22,C[C@H](CO)N1C[C@H](C)[C@H](CN(C)Cc2ccc(-c3ccccc3)cc2)Oc2ccc(NC(=O)Nc3ccc(F)cc3)cc2CC1=O,110% (active)
23,N#Cc1c(NC(=O)CCn2cnc3ccccc3c2=O)sc2c1CCCC2,27.7% (inactive)

row,SMILES,inhibition
1,C[C@H]1CN([C@@H](C)CO)C(=O)c2cc(NC(=O)Cc3cn(C)c4ccccc34)ccc2O[C@H]1CN(C)CC1CCCCC1,15% (inactive)
2,COc1ccc(CNC(=O)c2c(C)oc3c2cc(OC(C)=O)c2ccccc23)cc1,43% (inactive)
3,Cn1c(=O)c2c(nc(SCC(=O)O)n2Cc2ccc(F)cc2)n(C)c1=O,17.9% (inactive)
4,O=C(Nc1ccccc1)Nc1ccc(C2SCCS2)cc1,89.9% (active)
5,Cc1ccc(S(=O)(=O)N(C)C[C@@H]2Oc3ccc(NC(=O)Cc4ccccc4)cc3CC(=O)N([C@H](C)CO)C[C@H]2C)cc1,53.4% (inactive)
6,C[C@H](CO)N1C[C@H](C)[C@H](CN(C)C)Oc2c(NS(=O)(=O)c3ccc(Cl)cc3)cccc2C1=O,17.7% (inactive)
7,C[C@H]1CN([C@@H](C)CO)C(=O)c2cc(NC(=O)C3CC3)ccc2O[C@@H]1CN(C)Cc1ccc(Oc2ccccc2)cc1,16.2% (inactive)
8,CN1CCN(C(=O)CCc2nc(-c3ccc(Cl)cc3)no2)CC1,-5.54% (inactive)
9,C[C@H](CO)N1C[C@H](C)[C@H](CN(C)S(=O)(=O)c2ccc(Cl)cc2)Oc2ccc(NC(=O)C3CCCCC3)cc2C1=O,7.26% (inactive)
10,COc1ccc(NC(=O)Nc2ccc3c(c2)CC(=O)N([C@H](C)CO)C[C@H](C)[C@H](CN(C)Cc2ccncc2)O3)cc1,-3.73% (inactive)
11,C[C@H]1CN([C@@H](C)CO)C(=O)c2cc(NC(=O)Nc3ccc4c(c3)OCO4)ccc2O[C@H]1CN(C)S(=O)(=O)c1ccc(F)cc1,18.9% (inactive)
12,N#C/C(=C\c1ccc(O)c(O)c1)C(N)=O,44.4% (inactive)
13,C[C@@H]1CN([C@@H](C)CO)C(=O)Cc2cc(NC(=O)Nc3ccc4c(c3)OCO4)ccc2O[C@@H]1CN(C)C(=O)Nc1ccc2c(c1)OCO2,9.09% (inactive)
14,COc1ccc(OC)c(NC(=O)Cn2cc(C(=O)C3CC3)c3ccccc32)c1,-2.38% (inactive)
15,C[C@@H]1CN([C@H](C)CO)C(=O)c2cccc(NS(C)(=O)=O)c2O[C@@H]1CN(C)C(=O)Nc1cccc2ccccc12,-9.1% (inactive)
16,COc1ccccc1NC(=O)CCC(=O)c1ccc(C)cc1,29.1% (inactive)
17,Cn1c(OCc2cccnc2)nc2c1c(=O)n(Cc1ccc(Cl)c(Cl)c1)c(=O)n2C,27.8% (inactive)
18,C[C@@H]1CN([C@H](C)CO)C(=O)Cc2cc(NC(=O)c3ccncc3)ccc2O[C@H]1CN(C)S(=O)(=O)c1cccs1,13.9% (inactive)
19,C[C@H]1CN([C@@H](C)CO)C(=O)c2cccc(NC(=O)Nc3ccccc3)c2O[C@H]1CN(C)Cc1ccc(Oc2ccccc2)cc1,18.8% (inactive)
20,O=C1c2ccccc2S(=O)c2ccccc2S(=O)(=O)N1Cc1ccccc1 (centres undefined),117% (active)
21,Cc1ccc2nc(C)c3c(c2c1)N(c1ccccc1)CC3,122% (active)
22,C[C@H](CO)N1C[C@H](C)[C@@H](CN(C)S(=O)(=O)c2ccc(Cl)cc2)Oc2ccc(NS(=O)(=O)c3cn(C)cn3)cc2C1=O,13.1% (inactive)
23,COC(=O)c1c(-c2cccnc2)csc1NC(=O)c1cc(-c2ccc(C)o2)nc2ccccc12,86.9% (active)

# From PubChem BioAssay AID2330 (Broad Institute, 2010)
